From the supplement of paper PMC6555819

Assays:
Assay in all cases: PBM binding z-score (relative to random genomic background probes); higher = stronger binding; sequences stand for … in GC…GCGATTGACAGCGTAGAATGAAGG
[1] = system: PPARg:RXRa DBDmut IVT, anti-RXR (DBD mutation: RXRa K156A/R161A, NR concentration 270 nM, RXRa partner concentration 90 nM)
Summary of the method: (§1)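 Binding buffer was PBS pH 7.4 with 2% milk, 0.02% Triton X-100, 1 mM DTT, 0.2 mg/mL BSA and 0.4 mg/ml salmon testes DNA. In it, ligand-free nuclear receptor dimers were incubated 1 h on custom Agilent 4×180K protein-binding microarrays carrying double-stranded probes. Antibodies against each partner (one per run) detected binding, and z-scores were calculated against random background probes after regression normalization of scanned fluorescence.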

[2] = system: PPARg:RXRa IVT, anti-PPARg (NR concentration 270 nM, RXRa partner concentration 90 nM)
Summary of the method: as §1

[3] = system: PPARg DBDmut:RXRa IVT, anti-PPARg (DBD mutation: PPARg1 K132A/R137A, NR concentration 270 nM, RXRa partner concentration 90 nM)
Summary of the method: as §1

[4] = system: PPARg DBDmut IVT, anti-PPARg (DBD mutation: PPARg1 K132A/R137A, NR concentration 270 nM)
Summary of the method: as §1

[5] = system: PPARg homodimer (NR concentration 180 nM)
Summary of the method: as §1

[6] = system: PXR:RXRa (NR concentration 270 nM, RXRa partner concentration 90 nM)
Summary of the method: as §1

[7] = system: PXR homodimer (NR concentration 270 nM)
Summary of the method: as §1

[8] = system: RARa:RXR (NR concentration 270 nM, RXRa partner concentration 90 nM)
Summary of the method: as §1

[9] = system: RARa homodimer (NR concentration 270 nM)
Summary of the method: as §1

[10] = system: RARb:RXRa (NR concentration 270 nM, RXRa partner concentration 90 nM)
Summary of the method: as §1

Sequence | PBM binding z-score [1] | PBM binding z-score [2] | PBM binding z-score [3] | PBM binding z-score [4] | PBM binding z-score [5] | PBM binding z-score [6] | PBM binding z-score [7] | PBM binding z-score [8] | PBM binding z-score [9] | PBM binding z-score [10]
TCTAGTTGGCCAAAGGTCACACACTCGAAATGCG | 2.73 | 5.56 | 0.249 | 0.877 | 6.18 | 5.82 | 1.45 | 6.89 | 3.8 | 4.93
TTACCAAGTTGAGCTGAGGTCGTTGATCCAACTC | -0.673 | 0.221 | -0.252 | -0.114 | -0.328 | 3.88 | 0.614 | 1.76 | -0.601 | 0.659
CCGACTGGGGCACAGGTTACCATACTCAGTACGA | 3.76 | 4.97 | -0.354 | -0.501 | 1.14 | 0.174 | -0.362 | 0.462 | 0.15 | 1.07
TCTGTTAGGTCAGTTGGTCAGCTAACGAGCTGCC | 2.15 | 3.2 | 2.86 | 2.08 | 1.91 | 0.988 | 0.313 | 1.29 | 0.814 | 3.71
ACTCGGAGGACAAAGGCCAGAGCTACGCCAGTGA | -0.0476 | -0.304 | -0.91 | -1.31 | -0.117 | -0.788 | -0.627 | -0.794 | -0.32 | 1.44
TAGCCTAGGTCATTGGGCCAGGATAGTACGCATC | 2.04 | 3.75 | 0.235 | 0.25 | 0.798 | 1.05 | -0.39 | 1.99 | -0.0581 | 3.49
TTACCAAGGTGAGCTGAGGTCGTTAATCCAACTC | 1.09 | 1.7 | -0.772 | -1.04 | -0.219 | 4.5 | 0.182 | 1.51 | -0.951 | 1.59
TCTCGGAGGACACGAAAGTTCAGAGCTCGACATC | 1.71 | -0.0575 | -0.141 | -0.597 | 0.949 | 3.3 | 2.7 | 1.27 | 0.226 | 2.78
ACTAGCAGGCCAAGTTTGGGTCACTCTAACAAAG | 0.86 | 1.15 | -0.869 | -1.06 | 0.634 | 0.8 | -0.149 | 1.57 | -0.645 | 1.91
AGTCAAAGTTCAGGACGTGGTAACGTAAAGCACG | -0.468 | 1.64 | 0.643 | 0.0633 | 1.68 | 2.15 | 0.643 | 1.86 | 0.703 | 4.15
CCATACGGGTCAAGGTTATAGCACGGGTGGTACG | 1.2 | 3.15 | 0.543 | -0.539 | 2.1 | 3.06 | 0.247 | 3.82 | 0.795 | 4.1
CTCGAAAGGTCGGGCTCAGGTGAGTATACCAAAC | 0.601 | 1.13 | 0.0395 | -0.176 | 1.13 | 1.64 | -0.297 | 2.71 | 0.232 | 3.36
CAGCCTAGGCCAGGGCCAGTATAGGAGGAACGTT | -0.58 | -0.938 | -1.07 | -1.68 | -1.39 | -1.04 | -0.58 | -0.83 | -0.971 | -0.0787
GCTAGTTGGTCAGAAAAAGGTCACACACCGGTCG | 0.771 | 2.29 | -0.31 | -0.0601 | 4.2 | 4.56 | 1.01 | 5.62 | 1.53 | 4.17
ACTAGCAGGCCAAGGGTCATTCAAGATTAGTCCG | 0.965 | 3.72 | 0.143 | -0.155 | 1.76 | 3.83 | 0.144 | 4.26 | 0.503 | 3.41
GCTGCTAGGTCAGGTTGGTCAGCAAACGGGTACG | 2.74 | 2.2 | -0.864 | -0.495 | 0.7 | 0.33 | -0.684 | 0.7 | -0.687 | 3.25
CTACCGAGGTGAACAAGGTCGTTGATTACTATTC | 2.91 | 3.47 | 0.523 | 0.329 | 0.965 | 3.25 | 1.95 | 2.62 | -0.15 | 2.19
ACTCGGAGGACAAAGGTCAGATCTACGCCAGTGA | 0.776 | 3.13 | 0.263 | -0.358 | 2.46 | 3.86 | 0.325 | 4.45 | 1.42 | 4.33
TCAGACTGGTGAAGGTAACTCAGGTACGCAGTCG | 1.41 | 0.112 | -0.324 | -0.759 | -0.234 | 0.0294 | -0.386 | 0.305 | -0.373 | -0.0149
CATACTGGGTCAGCTAGGCCAGAGTAGGGACGGC | 4.6 | 5.45 | 0.321 | 0.266 | 0.468 | 0.34 | -0.327 | 0.776 | -0.0823 | 3.04
AGAATGAGGTTATTAAGAACAGGGAATTGCGGTC | 3.07 | 2.57 | 0.828 | 0.0753 | 0.538 | 1.13 | 0.548 | 1.32 | 0.488 | 1.4
CTCGAAAGGTCCGTTGAGGTGAGTATACGGATAA | -0.499 | 0.457 | 0.113 | -0.18 | -0.594 | 0.156 | -0.14 | 0.322 | -0.439 | 1.12
CCGACTGAGGCATAAGGTTACCATAAGCCAGCCC | 0.216 | -0.451 | -0.747 | -0.854 | 0.366 | 0.286 | -0.308 | 1.03 | 0.101 | 0.876
TCATATAGGTAATACAGGTGAGAGTCGGCATCTA | 3.93 | 3.29 | 1.38 | 1.56 | 0.749 | 0.46 | 0.623 | 0.533 | 1.42 | 0.457
CCTGCTAGGTCAATGGCCAGCTAAAGCAGCTCGC | 4.15 | 3.04 | -1.08 | -1.25 | 0.733 | 0.566 | -0.775 | 1.31 | -0.563 | 3.73
